Common to all, as to test: DAPPL (digital affinity profiling via proximity ligation, sequencing); 10 mM Tris-HCl pH 7.5, 50 mM NaCl, 1 mM DTT, 4% glycerol, room temperature, 30 min; GST-TFs on glutathione beads, 16-mer random dsDNA library, 0.1% formaldehyde crosslink after washing; high values mean tight binding
Details in all cases: protein: recombinant; tags: N-terminal GST; dsDNA, one strand shown

Assay [1] has as its target T1, EHF (Homo sapiens, UniProt Q9NZC4 1-300).
T1 sequence: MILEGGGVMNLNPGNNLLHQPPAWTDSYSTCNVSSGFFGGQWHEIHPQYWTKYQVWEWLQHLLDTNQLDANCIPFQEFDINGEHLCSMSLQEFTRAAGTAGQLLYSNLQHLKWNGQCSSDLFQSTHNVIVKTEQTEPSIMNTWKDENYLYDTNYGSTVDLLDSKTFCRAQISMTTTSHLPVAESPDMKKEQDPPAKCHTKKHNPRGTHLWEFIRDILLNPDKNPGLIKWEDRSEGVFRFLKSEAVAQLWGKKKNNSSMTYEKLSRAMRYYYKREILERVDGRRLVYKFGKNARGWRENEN
The gist of the method: (§1)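 Binding signal is defined as a hexamer's read frequency for one factor over its frequency for the tag-only sample. To obtain reads, GST-fused human transcription factors were expressed in yeast, captured on glutathione beads, barcoded with DNA and pooled with that sample. Pools met 200 nmole of a 16-mer random double-stranded DNA library in Tris/NaCl/DTT/glycerol buffer for 30 min at room temperature before washing, 0.1% formaldehyde crosslinking, proximity ligation (BsaI/T4 ligase, 1 h, 37 °C), PCR and Illumina NextSeq500 sequencing.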

The target in assay [2] is SPIB (Homo sapiens, UniProt Q01892 1-262). In short, it runs like this:
as §1

Assay [3] has as its target T2, ELK3 (Homo sapiens, UniProt P41970 1-407).
T2 sequence: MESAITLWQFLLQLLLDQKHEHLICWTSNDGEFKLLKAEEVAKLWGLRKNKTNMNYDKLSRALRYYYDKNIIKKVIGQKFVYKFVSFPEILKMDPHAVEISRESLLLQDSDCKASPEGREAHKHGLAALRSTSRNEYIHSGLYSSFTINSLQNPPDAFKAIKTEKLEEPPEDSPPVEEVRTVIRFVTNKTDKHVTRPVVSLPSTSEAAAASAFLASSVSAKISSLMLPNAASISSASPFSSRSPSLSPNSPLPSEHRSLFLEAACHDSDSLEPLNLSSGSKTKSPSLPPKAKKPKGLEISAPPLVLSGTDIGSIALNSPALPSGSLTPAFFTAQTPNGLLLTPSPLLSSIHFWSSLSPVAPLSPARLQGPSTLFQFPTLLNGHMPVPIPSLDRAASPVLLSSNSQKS
The gist of the method: as §1

Assay [4] addresses T3, SPIC (Homo sapiens, UniProt Q8N5J4 1-248).
T3 sequence: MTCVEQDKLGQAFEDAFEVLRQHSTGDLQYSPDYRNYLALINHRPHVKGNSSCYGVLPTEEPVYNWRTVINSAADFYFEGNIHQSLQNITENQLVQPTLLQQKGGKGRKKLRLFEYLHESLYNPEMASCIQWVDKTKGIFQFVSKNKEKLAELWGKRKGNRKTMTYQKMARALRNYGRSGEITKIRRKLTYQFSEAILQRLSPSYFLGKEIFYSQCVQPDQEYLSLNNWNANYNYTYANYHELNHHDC
In short, it runs like this:
as §1

In assay [5] the target is T4, ELK4 (Homo sapiens, UniProt P28324-2 1-405).
T4 sequence: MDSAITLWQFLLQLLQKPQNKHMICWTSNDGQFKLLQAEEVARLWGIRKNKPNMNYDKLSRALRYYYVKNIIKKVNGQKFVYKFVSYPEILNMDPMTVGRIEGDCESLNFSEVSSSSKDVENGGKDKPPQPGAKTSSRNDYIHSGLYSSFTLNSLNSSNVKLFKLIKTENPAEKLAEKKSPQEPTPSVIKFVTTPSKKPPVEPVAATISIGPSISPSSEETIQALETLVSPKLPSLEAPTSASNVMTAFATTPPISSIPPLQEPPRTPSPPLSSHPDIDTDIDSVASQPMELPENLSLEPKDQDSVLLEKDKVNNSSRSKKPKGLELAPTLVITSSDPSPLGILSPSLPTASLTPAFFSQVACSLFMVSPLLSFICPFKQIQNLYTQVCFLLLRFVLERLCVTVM
In short, it runs like this:
as §1

Assay [6] addresses T5, ETV2 (Homo sapiens, UniProt O00321 1-342).
T5 sequence: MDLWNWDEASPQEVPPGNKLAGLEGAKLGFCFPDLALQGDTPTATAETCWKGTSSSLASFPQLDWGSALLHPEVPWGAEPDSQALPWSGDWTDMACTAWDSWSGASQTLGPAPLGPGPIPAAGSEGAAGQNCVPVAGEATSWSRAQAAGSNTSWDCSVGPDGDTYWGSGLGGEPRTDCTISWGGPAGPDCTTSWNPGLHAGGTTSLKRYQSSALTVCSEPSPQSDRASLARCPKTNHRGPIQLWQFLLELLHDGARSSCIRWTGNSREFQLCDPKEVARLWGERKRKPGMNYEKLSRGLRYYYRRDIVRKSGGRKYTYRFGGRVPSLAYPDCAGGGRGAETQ
The gist of the method: as §1

Assay [7] has as its target SPI1 (Homo sapiens, UniProt P17947 1-270). In short, it runs like this:
as §1

The target of assay [8] is T6, FEV (Homo sapiens, UniProt Q99581 1-238).
T6 sequence: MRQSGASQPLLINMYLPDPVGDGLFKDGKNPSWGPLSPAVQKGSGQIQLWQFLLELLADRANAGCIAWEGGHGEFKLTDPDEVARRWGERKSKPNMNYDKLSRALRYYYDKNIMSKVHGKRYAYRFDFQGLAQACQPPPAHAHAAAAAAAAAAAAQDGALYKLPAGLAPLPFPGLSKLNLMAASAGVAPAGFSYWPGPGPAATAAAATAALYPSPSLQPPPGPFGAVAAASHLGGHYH
The gist of the method:
as §1

The target in assay [9] is T7, ELF3 (Homo sapiens, UniProt P78545 1-371).
T7 sequence: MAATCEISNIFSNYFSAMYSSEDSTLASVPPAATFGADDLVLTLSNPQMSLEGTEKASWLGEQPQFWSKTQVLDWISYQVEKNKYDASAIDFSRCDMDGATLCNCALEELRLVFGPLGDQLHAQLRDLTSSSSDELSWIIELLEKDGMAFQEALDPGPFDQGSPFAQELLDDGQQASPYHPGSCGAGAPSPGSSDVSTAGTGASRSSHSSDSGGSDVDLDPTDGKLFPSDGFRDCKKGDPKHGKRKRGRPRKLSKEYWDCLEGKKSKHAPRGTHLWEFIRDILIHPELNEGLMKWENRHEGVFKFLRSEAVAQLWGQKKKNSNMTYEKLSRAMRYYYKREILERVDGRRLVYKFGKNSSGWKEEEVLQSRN
The gist of the method:
as §1

For assay [10], the target named is T8, ERF (Homo sapiens, UniProt P50548 1-548).
T8 sequence: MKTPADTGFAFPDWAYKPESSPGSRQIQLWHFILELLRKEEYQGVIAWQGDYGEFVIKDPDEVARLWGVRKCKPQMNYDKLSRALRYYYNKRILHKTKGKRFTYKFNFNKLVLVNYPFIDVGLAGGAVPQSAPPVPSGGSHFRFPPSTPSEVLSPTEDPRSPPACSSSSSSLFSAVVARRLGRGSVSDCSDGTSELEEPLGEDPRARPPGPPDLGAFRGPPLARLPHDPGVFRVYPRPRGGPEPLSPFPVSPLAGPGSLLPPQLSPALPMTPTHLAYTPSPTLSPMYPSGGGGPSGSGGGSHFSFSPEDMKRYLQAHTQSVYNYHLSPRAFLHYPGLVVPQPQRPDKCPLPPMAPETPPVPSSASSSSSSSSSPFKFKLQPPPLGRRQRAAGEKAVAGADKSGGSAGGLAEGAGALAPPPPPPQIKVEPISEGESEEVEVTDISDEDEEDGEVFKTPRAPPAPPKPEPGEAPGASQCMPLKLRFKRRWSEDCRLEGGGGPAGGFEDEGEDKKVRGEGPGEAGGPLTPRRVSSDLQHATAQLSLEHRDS
In short, it runs like this: as §1

The target of assay [11] is T9, ETV3L (Homo sapiens, UniProt Q6ZN32 1-361).
T9 sequence: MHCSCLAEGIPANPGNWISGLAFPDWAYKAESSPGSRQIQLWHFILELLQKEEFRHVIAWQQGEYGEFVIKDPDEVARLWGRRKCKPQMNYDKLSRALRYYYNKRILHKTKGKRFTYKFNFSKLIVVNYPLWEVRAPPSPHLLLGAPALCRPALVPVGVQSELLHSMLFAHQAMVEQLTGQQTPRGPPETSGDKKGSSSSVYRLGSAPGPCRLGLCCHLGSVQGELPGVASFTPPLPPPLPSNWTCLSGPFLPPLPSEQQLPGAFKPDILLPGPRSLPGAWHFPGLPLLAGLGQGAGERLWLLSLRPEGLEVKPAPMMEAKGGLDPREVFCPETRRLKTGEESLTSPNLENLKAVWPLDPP
In short, it runs like this: as §1

Assay [12] deals with ETV1 (Homo sapiens, UniProt P50549 1-477). In short, it runs like this:
as §1

SPIB, sequence (Q01892 whole entry): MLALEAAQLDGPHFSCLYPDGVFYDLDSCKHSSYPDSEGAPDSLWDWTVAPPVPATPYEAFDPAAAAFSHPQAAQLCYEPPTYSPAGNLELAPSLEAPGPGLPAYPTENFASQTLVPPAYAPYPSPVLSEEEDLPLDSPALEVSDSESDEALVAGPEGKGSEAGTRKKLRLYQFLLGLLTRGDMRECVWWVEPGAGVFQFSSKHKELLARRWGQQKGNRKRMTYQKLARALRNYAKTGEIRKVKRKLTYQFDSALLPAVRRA
ETV1, sequence (P50549 whole entry): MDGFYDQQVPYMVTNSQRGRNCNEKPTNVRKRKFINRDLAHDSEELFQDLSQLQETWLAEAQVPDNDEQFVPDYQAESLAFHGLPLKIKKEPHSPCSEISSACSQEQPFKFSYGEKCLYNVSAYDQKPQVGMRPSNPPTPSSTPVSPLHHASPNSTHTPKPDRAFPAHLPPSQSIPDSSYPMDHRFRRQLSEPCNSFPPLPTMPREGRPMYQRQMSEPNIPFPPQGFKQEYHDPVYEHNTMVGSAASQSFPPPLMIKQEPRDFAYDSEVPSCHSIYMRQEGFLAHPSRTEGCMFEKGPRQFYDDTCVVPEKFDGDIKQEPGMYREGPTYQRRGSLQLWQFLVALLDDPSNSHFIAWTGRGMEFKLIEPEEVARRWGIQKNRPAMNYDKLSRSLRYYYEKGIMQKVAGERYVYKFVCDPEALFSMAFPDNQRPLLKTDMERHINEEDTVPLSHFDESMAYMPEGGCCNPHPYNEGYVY

Regarding CGCGCA, the binding signal in [1] was 1.07 fold enrichment (6-mer frequency, TF over GST control); in assay [2] it was 1.04 fold enrichment (6-mer frequency, TF over GST control); in [3], 1.01 fold enrichment (6-mer frequency, TF over GST control); in assay [4], 1.01 fold enrichment (6-mer frequency, TF over GST control); in assay [5], 1.13 fold enrichment (6-mer frequency, TF over GST control); in [6], 1.02 fold enrichment (6-mer frequency, TF over GST control).

As for GGCGTT, the binding signal in [7] is 1.03 fold enrichment (6-mer frequency, TF over GST control); in assay [2], 1.05 fold enrichment (6-mer frequency, TF over GST control); in [3], 1.02 fold enrichment (6-mer frequency, TF over GST control); in assay [8], 1.01 fold enrichment (6-mer frequency, TF over GST control); in [4], 1.08 fold enrichment (6-mer frequency, TF over GST control); in assay [6], 1.13 fold enrichment (6-mer frequency, TF over GST control). Further, the binding signal was 1.1 fold enrichment (6-mer frequency, TF over GST control) in [9]; 1.01 fold enrichment (6-mer frequency, TF over GST control) in [10]; 1.09 fold enrichment (6-mer frequency, TF over GST control) in [11].

As to AGATAC, the binding signal in [1] was 1 fold enrichment (6-mer frequency, TF over GST control); in assay [4], 1.05 fold enrichment (6-mer frequency, TF over GST control); in assay [9], 1.01 fold enrichment (6-mer frequency, TF over GST control).

For GTGATG, the binding signal in assay [2] is 1.04 fold enrichment (6-mer frequency, TF over GST control); in assay [4], 1.01 fold enrichment (6-mer frequency, TF over GST control); in [5], 1.18 fold enrichment (6-mer frequency, TF over GST control); in assay [12], 1.03 fold enrichment (6-mer frequency, TF over GST control).
